Source: PubChem BioAssay (Tox21)
Records with an inconclusive call do not appear. Where a call stands in place of a potency, no number is given. The source made the active and inactive calls. Unless noted, calls come from the whole dose curve.

The compounds below were run against Vitamin D3 receptor (Homo sapiens) (UniProt P11473) (assay: qHTS assay to identify small molecule agonists of the vitamin D receptor (VDR) signaling pathway (AID 743222)). Details: HEK293T VDR-UAS-bla, beta-lactamase FRET ratio, 16 h; series mostly up to 63.5 µM.
Vitamin D3 receptor (Homo sapiens), sequence (P11473 whole entry, looked up): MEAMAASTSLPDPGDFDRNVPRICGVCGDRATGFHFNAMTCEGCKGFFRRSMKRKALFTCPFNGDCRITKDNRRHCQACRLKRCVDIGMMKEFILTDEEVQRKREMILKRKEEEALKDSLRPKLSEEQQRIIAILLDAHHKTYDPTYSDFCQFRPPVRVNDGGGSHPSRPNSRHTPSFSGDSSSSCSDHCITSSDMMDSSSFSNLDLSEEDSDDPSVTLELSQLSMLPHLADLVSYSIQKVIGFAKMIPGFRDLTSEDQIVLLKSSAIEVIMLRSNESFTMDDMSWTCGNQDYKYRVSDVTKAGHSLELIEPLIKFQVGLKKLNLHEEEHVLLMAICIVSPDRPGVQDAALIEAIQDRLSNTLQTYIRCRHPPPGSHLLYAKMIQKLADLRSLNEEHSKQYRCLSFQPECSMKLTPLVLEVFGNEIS
How it was run: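 Agonist mode, beta-lactamase reporter: fluorescence from LiveBLAzer B/G FRET substrate (2 h, room temperature) read after 16 h compound treatment at 37 C of VDR-bla cells, which were pre-incubated 4 h after seeding.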
With `CO[C@H]1C=CO[C@@]2(C)Oc3c(C)c(O)c4c(O)c(c(/C=N/N5CCN(C)CC5)c(O)c4c3C2=O)NC(=O)/C(C)=C\C=C[C@H](C)[C@H](O)[C@@H](C)[C@@H](O)[C@@H](C)[C@H](OC(C)=O)[C@@H]1C` the outcome was “inactive”. In the case of `NC(=O)NO`, the outcome is reported as “inactive”. In the case of `CC1=C(/C=C/C(C)=C/C=C/C(C)=C/C(=O)O)C(C)(C)CCC1`, the outcome is reported as “inactive”. `NCCNc1cccc2ccccc12` was tested, and the outcome was “inactive”. `c1ccc2[nH]c(-c3cscn3)nc2c1` was tested, and the outcome was “inactive”. For `O=C1OC(c2ccc(O)cc2)(c2ccc(O)cc2)c2ccccc21`, the outcome was “inactive”. For `NC(=O)N/N=C/c1ccc([N+](=O)[O-])o1`, the outcome was “inactive”. For `Cc1cccc(Nc2cc(Cl)nc(SCC(=O)O)n2)c1C`, the outcome was “inactive”. With `CCc1cc(C(N)=S)ccn1` the outcome was “inactive”. In the case of `CCn1cc(C(=O)O)c(=O)c2ccc(C)nc21`, the outcome is reported as “inactive”. In the case of `CC(=O)/C=C/C1=C(C)CCCC1(C)C`, the outcome is reported as “inactive”. For `COc1ccccc1NC(=O)CC(C)=O`, the outcome was “inactive”. `CC(C)=CCC/C(C)=C/CO` was tested, and the outcome was “inactive”. With `C[C@]12CC[C@@H]3c4ccc(O)cc4C[C@@H](CCCCCCCCCS(=O)CCCC(F)(F)C(F)(F)F)[C@H]3[C@@H]1CC[C@@H]2O` (stereo partly drawn) the outcome was “inactive”. `O=C(OCc1ccccc1)c1ccccc1` was tested, and the outcome was “inactive”. `O=C(O)CN(CC(=O)O)CC(=O)O` was tested, and the outcome was “inactive”. `CCCCOCCOCCSC#N` was tested, and the outcome was “inactive”. For `NC(=O)c1ccc([N+](=O)[O-])cc1Cl`, the outcome was “inactive”. With `Cc1c(N(C)C)c(=O)n(-c2ccccc2)n1C` the outcome was “inactive”. For `COc1ccc(O)cc1`, the outcome was “inactive”. `C[C@]12C=CC(=O)C=C1CC[C@@H]1[C@@H]2C(=O)C[C@@]2(C)[C@H]1CC[C@]2(O)C(=O)CO` was tested, and the outcome was “inactive”. In the case of `O=c1cc[nH]c(=O)[nH]1`, the outcome is reported as “inactive”. With `CC(C)(C)CC(C)(C)c1ccc(O)c(-n2nc3ccccc3n2)c1` the outcome was “inactive”.

These compounds were tested against Vitamin D3 receptor (Homo sapiens) (UniProt P11473) (assay: qHTS assay to identify small molecule antagonists of the vitamin D receptor (VDR) signaling pathway (AID 743223; active = well fitted inhibition curve with a large enough effect in the signal ratio in the repeat runs, not every such curve was filed as active; the % refers to the signal ratio)). Details: VDR-UAS-bla HEK293T, beta-lactamase FRET ratio, 16 h; series mostly up to 61 µM.
How it was run: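 Beta-lactamase activity in VDR-bla cells is measured by FRET substrate fluorescence (2 h, room temperature) after cells spend 16 h at 37C with test compound and 3 nM final 1alpha,25-dihydroxyvitamin D3.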
For `NC(=O)N/N=C/c1ccc([N+](=O)[O-])o1`, the Potency was “inactive”. For `CCn1cc(C(=O)O)c(=O)c2ccc(C)nc21`, the Potency was “inactive”. `CC(C)=CCC/C(C)=C/CO` was tested, and the Potency was “inactive”. `C[C@]12CC[C@@H]3c4ccc(O)cc4C[C@@H](CCCCCCCCCS(=O)CCCC(F)(F)C(F)(F)F)[C@H]3[C@@H]1CC[C@@H]2O` (stereo partly drawn) was tested, and the Potency was “inactive”. In the case of `O=C(O)CN(CC(=O)O)CC(=O)O`, the Potency is reported as “inactive”. With `CCCCOCCOCCSC#N` the Potency was “inactive”. In the case of `NC(=O)c1ccc([N+](=O)[O-])cc1Cl`, the Potency is reported as “inactive”. For `COc1ccc(O)cc1`, the Potency was “inactive”. For `C[C@]12C=CC(=O)C=C1CC[C@@H]1[C@@H]2C(=O)C[C@@]2(C)[C@H]1CC[C@]2(O)C(=O)CO`, the Potency was “inactive”. For `O=c1cc[nH]c(=O)[nH]1`, the Potency was “inactive”.
